Test results taken from PubChem BioAssay AID1645870 (National Center for Advancing Translational Sciences (NCATS), 2021).
Where “and” joins values, the source holds several entries; their conditions need not be identical. Equal entries are not always repeated. Hit rate of the full screen: of about 59,000 compounds, about 1,500 (2.5%) were called active. Not shown: some 10% with an inconclusive outcome. The call rests on the fitted dose curve; in most records, active means well fitted inhibition curve with a large enough effect; inconclusive means small, poorly fitted or top-dose-only effect; inactive means flat fitted curve, though single readings scatter. For the sample, actives were picked, then their nearest neighbours and some compounds at random. The source holds several records for some structures; these can differ, active in one and inactive in another.

biological target: N-terminal Xaa-Pro-Lys N-methyltransferase 1 (Homo sapiens) (UniProt Q9BV86); test: Primary qHTS for Inhibitors of N-terminal methyltransferase 1 (NTMT1): MTaseGlo Assay; details: NTMT1 MTase-Glo SAH luminescence, purified enzyme; series mostly up to 114 µM; activity change, negative = inhibition: at the top concentration; further: nearly all actives have a fitted effect of over 65% in size
Sequence (Q9BV86 whole entry, looked up): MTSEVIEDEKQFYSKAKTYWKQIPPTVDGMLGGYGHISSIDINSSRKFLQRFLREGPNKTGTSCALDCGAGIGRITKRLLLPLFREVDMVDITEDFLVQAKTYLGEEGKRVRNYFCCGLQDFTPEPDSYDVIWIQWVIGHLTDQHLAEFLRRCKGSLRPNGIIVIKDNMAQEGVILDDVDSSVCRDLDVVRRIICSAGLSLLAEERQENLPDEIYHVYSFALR
Source text: Assay Submitter (PI): Rong Huang Ph.D.
Purdue University, West Lafayette, IN 47907
The N-terminal methytransferase 1 is the first methyltransferase that methylates protein alpha-N-amines and plays an important role in regulating cell mitosis, chromatin interactions and DNA repair. It is observed to be over-expressed in various cancer patient tissues like malignant melanoma and colorectal cancer tissues. Knockdown of NTMT1 in cancer cells causes cell mitotic defects and enhances sensitivity to DNA damaging chemotherapeutics. […] These critical cellular processes in which NTMT1 is implicated, coupled with emerging links to cellular dysfunction, strengthen the inference that NTMT1 is a compelling novel anticancer target. Progress have been made in understanding the molecular properties of NTMT1 and the biological consequences of protein alpha-N-terminal methylation, but there are no specific small molecule probes available for NTMT1 to fully characterize its MTase activity. To address this unmet need, a panel of assay is created and established to enable quantitative high-throughput screening (qHTS) for novel, potent, and selective small molecule NTMT1 inhibitors. Two orthogonal qHTS that use different reagents (ThioGlo vs. MTaseGlo) are developed for primary robotic screening against the NCATS chemical library of more than 400,000 small molecules. Identified inhibitors are reacquired, validated, and further characterized.
MTaseGlo Assay is a luminescence screen that measure the activity of methyltransferases based on the reaction product S-adenosyl homocysteine (SAH). The substrate SAM is converted to SAH upon enzyme activation. MTase-Glo reagent and detection solution convert SAH to ATP and measure the light from the luciferase reaction.
Materials: NTMT1 enzyme, substrate SPKRIA, control peptide RCC1-6 is provided by the Huang laboratory.
SEQUENCE No. (e.g., 1, 2, 3, etc.); […] (e.g., Cells, Incubation, Reagent, etc.); VALUE; DESCRIPTION
1; Enzyme; 3 uL; Dispense enzyme mixture (final concentrations of 125 nM NTMT1 and 100 uM SAM) into Greiner 1536-well white / solid bottom assay plate (Greiner Bio One, Monroe, NC).
2; Compounds; 23 nL; Compounds and controls were transferred via a Kalypsys Pin Tool (Wako USA) equipped with a 1536-slotted pin array (Wako Automation, Richmond, VA)
3; Incubation; 15 min; Incubate at room temperature
4; Substrate; 1 uL; Dispense 1 uL of substrate at final concentration of 1 uM. Buffer solution was dispensed in control wells. The assay plate was covered with metal lids.
5; Incubation; 30 min; Incubate at room temperature, protected from lights.
6; Reagent; 1 uL; Dispensed 5x MTase-Glo detection reagent (R) into the assay plate. The plate was covered with metal lids.
7; Incubation; 30 min; Incubate the assay plates at room temperature in the dark to allow for SAH to be converted to ADP.
8; Reagent; 5 uL; Dispense 5 uL of 1x MTase-Glo Detection Solution (R) to allow for ADP to be converted to ATP which was then detected with a luciferase reaction.
9; Centrifuge; 15 sec; Centrifuge the assay plate for 15 seconds at 1000 RPM.
10; Incubation; 30 min; Assay plates were incubation at room temperature in the dark.
11; Detection; Luminescence; Plates were read on ViewLux detector (PerkinElmer). Data were normalized to no-enzyme (0% activity) and no-inhibitor (DMSO; 100%) controls, and the resulting percent inhibition data were fitted to a 4-parameter Hill equation using GraphPad Prism.
Potency means the concentration at half of the fitted maximal effect.

| Compound | activity change, negative = inhibition | Potency |
| --- | --- | --- |
| CC(Cc1cnccn1)Nc1cnc2c(O)ccc(C(=O)O)c2c1 (stereo unspecified) | 28.5% (inactive) | – |
| Cn1c2cc(B(O)O)sc2c2cnn(Cc3ccccc3F)c(=O)c21 | 17.4% (inactive) | – |
| Cc1cccc(N2CCN(C(=O)c3cc4c(=O)oc5ccccc5c4s3)CC2C)c1 (stereo unspecified) | 1.45% (inactive) | – |
| CCOc1ccc(CCNC(=O)c2cc3sccc3n2CCN2CCOCC2)cc1OCC | -2.87% (inactive) | – |
| O=C1CCCC2=C1C(c1[nH]ncc1Cl)N=C(Nc1nc3ccc(F)cc3o1)N2 (stereo unspecified) | 2.12% (inactive) | – |
| CNc1oc(-c2cccc(Cl)c2Cl)nc1C#N | -4.37% (inactive) | – |
| O=C(Nc1ccc(Cl)c(Cl)c1)Nc1nnc(C2CCCCC2)s1 | 4.94% (inactive) | – |
| Cc1cccc2nc(-c3ccc(Cl)s3)c(Nc3ccc4c(c3)OCCO4)n12 | – | 1.78 µM (active) |
| CCCn1c(-c2ccc(F)cc2)nc2c(NCC3CCCN3CC)nc(C)nc21 (stereo unspecified) | -15.7% (inactive) | – |
| COC(=O)c1ccccc1NC(=O)c1ccc(C#N)cc1 | -1.32% (inactive) | – |
| COc1ccc(Cn2ccn(CC(=O)Nc3cc(C)ccc3C)c(=O)c2=O)cc1 | – | 79.4 µM (active) |
| COc1ccc(C2Nc3ccccc3C(=O)N2Cc2ccc(Cl)cc2)cc1COc1ccc(NC(C)=O)cc1 (stereo unspecified) | 32.5% (inactive) | – |
| Cc1cccc(C2N=C(Nc3nc4ccccc4o3)NC3=C2C(=O)CCC3)c1 (stereo unspecified) | 15.6% (inactive) | – |
| CNc1oc(-c2ccc(-c3ccccc3)cc2)nc1C#N | -2.96% (inactive) | – |
| COc1cccc(C(=O)Nc2nnc(S(=O)(=O)N3CCOCC3)s2)c1 | 9.65% (inactive) | – |
| Cc1ccc(Cn2ncc3c4sc(C)cc4n(C)c3c2=O)c(C)c1 | 11.8% [at 57.5 µM] (inactive) | – |
| C=CC(=O)Nc1ccc2ncnc(Nc3ccc(OCc4cccc(F)c4)c(Cl)c3)c2c1 | -22% [at 57.5 µM] (inactive) | – |
| Cc1cc(-c2nnc3n2CCCCC3)c(C)n1-c1ccc(C(F)(F)F)cc1 | 8.06% (inactive) | – |
| Cc1ccccc1NC(=O)c1c(NC(=O)c2ccccc2F)sc2c1CCC(C)C2 (stereo unspecified) | 22.5% (inactive) | – |
| c1nc(N2CCOCC2)c2cc(-c3ccc4c(c3)OCO4)ccc2n1 | – | 12.6 µM (active) |
| O=C(Nc1ccc(Cl)c(Cl)c1)Nc1nnc(N2CCNCC2)s1 | – | 50.1 µM (active) |
| COc1ccc(C2=Nn3c(nnc3-c3ccccc3F)SC2)cc1OC | 8.76% (inactive) | – |
| COc1ccc(C(=O)N(Cc2ccccc2)Cc2ccc(OC)c(COc3ccc(NC(C)=O)cc3)c2)c(O)c1 | -0.368% (inactive) | – |

| Compound | activity change, negative = inhibition | Potency |
| --- | --- | --- |
| O=C1CC(c2c[nH]c3ccc(F)cc23)C(=O)N1 (stereo unspecified) | 7.14% (inactive) | – |
| CC(C)(O)c1ccccc1CC[C@H](SCC1(CC(=O)O)CC1)c1cccc(/C=C/c2ccc3ccc(Cl)cc3n2)c1 | 1.1% (inactive) | – |
| CC(C)c1ccc(C2CC(=O)N3CN(C4CCCCC4)CSC3=C2C#N)cc1 (stereo unspecified) | – | 11.2 µM (active) |
| Cc1cn([C@H]2C[C@H](N[S+](=O)([O-])Cc3ccc(Cl)cc3)[C@@H](CO)O2)c(=O)[nH]c1=O | 1.89% (inactive) | – |
| CS(=O)(=O)c1ccc(C(=O)OCC(=O)N2CCC(c3ccccc3)CC2)cc1[N+](=O)[O-] | 12.1% (inactive) | – |
| COc1cc(F)c(S(=O)(=O)N2CCCN(S(=O)(=O)c3ccc(N)cc3)CC2)c(F)c1 | -9.22% [at 57.5 µM] (inactive) | – |
| COc1cccc(OC2=NS(=O)(=O)c3ccccc32)c1 | -0.822% (inactive) | – |
| Cc1nn2c(=O)cc(COC(=O)c3cccc(NC(=O)COc4ccccc4Cl)c3)nc2s1 | -5.59% (inactive) | – |
| C(#Cc1cccs1)c1cccnc1 | 7.74% [at 57.5 µM] (inactive) | – |
| COc1ccc(NC(=O)CSc2nc3ccccc3[nH]2)cc1 | 3.79% (inactive) | – |
| CC(C)(C)c1nc(-c2cccc(NS(=O)(=O)c3c(F)cccc3F)c2F)c(-c2ccnc(N)n2)s1 | – | inactive and 39.8 µM (active) |
| COc1ccc(C2Nc3ccccc3C(=O)N2Cc2cccc(OC)c2OC)cc1COc1c(C)cc(NC(C)=O)cc1C (stereo unspecified) | -0.852% (inactive) | – |
| COc1ccc(C2Nc3ccccc3C(=O)N2Cc2ccc(CNC(=O)CO)cc2)cc1COc1ccc(NC(C)=O)cc1 (stereo unspecified) | 12% (inactive) | – |
| CCN(CC)CCNc1ncnc2c1cnn2-c1cc(Cl)ccc1C | -7.62% (inactive) | – |
| CCN(CC)CCNC(=O)Cn1ncc2c3ccccc3n(Cc3ccccc3C)c2c1=O | – | 89.1 µM (active) |
| CCN(CC)CCNC(=O)c1cc(S(C)(=O)=O)ccc1OC | 10.6% [at 57.5 µM] (inactive) | – |
| O=C(Nc1ccc2ccccc2c1)Nc1nnc(-c2ccc(O)cc2)s1 | – | inactive |
| O=S(=O)(NC1CCN(S(=O)(=O)c2ccc3c(c2)OCCO3)CC1)c1c(F)cccc1F | 0.994% (inactive) | – |
| COc1cccc(CNc2ccc(S(=O)(=O)Nc3cccs3)cc2)c1O | -9.49% [at 29.8 µM] (inactive) | – |
| CCN(CCCNC(=O)Cn1ncc2c3ccccc3n(C)c2c1=O)Cc1ccccc1 | 4.28% (inactive) | – |
| Cc1cc(-c2nnc3n2CCCCC3)c(C)n1-c1cccc(Cl)c1 | -10.6% (inactive) | – |
| N#CN1CCC(NC(=O)c2ccc(F)cc2)CC1 | 10.9% (inactive) | – |
| Cc1ccc(C(=O)Nc2ccc(S(=O)(=O)Nc3nccs3)cc2)cc1C | -14.7% (inactive) | – |
